Experiment: optical density shifts of acrAB sulA E. coli – strain DRC41, OD650, 48 h, E. coli filamentation inducer project, primary screen (AID 1152);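 further: E. coli MC1000 strain DRC41 lacking acrAB efflux pump and sulA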
Conditions: higher = more signal, called active from +8 up or from −8 down

z-score, inactive:
CCOC(=O)C1=CCC(c2ccccc2)N(S(=O)(=O)CC[Si](C)(C)C)C1 (stereo not given) -0.348, O=C1OCCC/C=C\[C@H]2OC34C=CCN(CCN5CCOCC5)C(=O)[C@H]3N(CCCO)C(=O)[C@@H]4C12 (stereo not given in full) -0.478, COc1cc2c(cc1O)C=[N+](Cc1cccc(OC(F)(F)F)c1)CC2 0.272, COc1ccc(C(=O)Nc2cccc(CN3C(=O)[C@]4(O[C@H](CCO)[C@@H]([Si](C)(C)c5ccc(OC)cc5)[C@@H]4C)c4ccccc43)c2)cc1 -0.172, CCCCCN1CC=CC23O[C@@H]4/C=C\CCCOC(=O)C4[C@H]2C(=O)N(C(CO)C(C)C)[C@@H]3C1=O (stereo not given in full) 1.52, O=C1O[C@H](c2ccccc2)[C@H](c2ccccc2)N2[C@H]1[C@@H](C(=O)NC[C@H](O)c1ccccc1)[C@]1(C(=O)Nc3ccccc31)[C@H]2c1ccc(OCCO)cc1 -1.26, CCOC(=O)[C@H]1CC=C2CC1C(=O)N1CCC[C@@H]1[C@@H]2O[Si](C)(C)C(C)(C)C (stereo not given in full) -0.94, CCN(CC)c1ccc(N2CC=CC34O[C@@H]5/C=C\CCCOC(=O)C5[C@H]3C(=O)N(CCO)[C@@H]4C2=O)cc1 (stereo not given in full) -0.0626, COCCOC(=O)N1C(=O)[C@@]2(c3cc(C#CC4=CCCCC4)ccc31)[C@H](C(=O)Nc1nc3ccccc3s1)[C@H]1C(=O)O[C@H](c3ccccc3)[C@H](c3ccccc3)N1[C@@H]2c1ccc(OCCO)cc1 -1.56, CN1C(=O)C2C=CC(C(O)c3ccc(I)cc3)N(N3CCCCC3)C2C1=O (stereo not given) -2.04, CC1CC/C=C\[C@H]2OC34C=CCN(c5ccc(Cl)cc5)C(=O)[C@H]3N(CCO)C(=O)[C@]4(C)C2C(=O)O1 (stereo not given in full) -0.209, COCCOC(=O)N1C(=O)[C@@]2(c3cc(C#Cc4ccc(OC)cc4)ccc31)[C@H](c1ccc(O)cc1)N1[C@H](c3ccccc3)[C@H](c3ccccc3)OC(=O)[C@H]1[C@@H]2C(=O)NC[C@H](O)c1ccccc1 0.72, COc1ccc([Si](C)(C)[C@H]2[C@H](CCn3cc([C@H](O)c4ccccc4)nn3)O[C@@]3(C(=O)N(Cc4cccc(N5CCOC5=O)c4)c4ccccc43)[C@@H]2C)cc1 -0.454, CN1C(=O)C2C=CC(C(O)C3=C[C@H]4C[C@@H](C3)C4(C)C)N(Nc3ccccc3)C2C1=O (stereo not given in full) -0.318, CC(=O)NCCCC[C@@H]1NC(=O)[C@@H]2C[C@H](C(=O)NCCCCN(C)C)[C@H](c3cccc(OCCO)c3)N2C1=O 0.522, COc1ccc(CCNC(=O)[C@@]2(C)c3ccccc3C(=O)N(Cc3cc(F)cc(C(F)(F)F)c3)[C@H]2c2ccc(CO)cc2)cc1 0.753, C=CCOC(=O)[C@H]1[C@@H]2C(=O)O[C@@H](c3ccccc3)[C@@H](c3ccccc3)N2[C@@H](c2ccc(OCCOC(=O)[C@@H]3C[C@@H]4C(=O)N[C@@H](CCCC[N+](C)(C)C)C(=O)N4[C@@H]3c3ccc(O)cc3)cc2)[C@]12C(=O)Nc1ccccc12 0.443, O=C1OCCC/C=C\[C@H]2OC34C=CCN(Cc5ccccc5)C(=O)[C@H]3N(CCCCCCO)C(=O)[C@@H]4C12 (stereo not given in full) 1.19, C=C(CCCC)C(=O)CC[C@H](OC(C)=O)c1cccc(OCCO)c1 0.648, CC(C)N1C(=O)[C@@]2(Cc3ccccc31)c1ccccc1C(=O)N(C1CCCCC1)[C@H]2c1ccc(CO)cc1 0.04, COCCOC(=O)N1C(=O)[C@@]2(c3cc(C#CC4(O)CCCCCC4)ccc31)[C@H](c1ccc(O)cc1)N1[C@H](c3ccccc3)[C@H](c3ccccc3)OC(=O)[C@H]1[C@@H]2C(=O)Nc1nc2ccccc2s1 -0.565, O=C1O[C@@H](c2ccccc2)[C@@H](c2ccccc2)N2[C@@H](c3ccccc3OCCO)[C@]3(C(=O)Nc4ccc(C#CC5=CCCCC5)cc43)[C@@H](C(=O)Nc3nc4ccccc4s3)[C@H]12 0.36, C=CCOC(=O)[C@@H]1[C@H]2C(=O)O[C@H](c3ccccc3)[C@H](c3ccccc3)N2[C@H](c2ccc(OCCOC(=O)[C@@H]3C[C@@H]4C(=O)N5CCC[C@H]5C(=O)N4[C@@H]3c3ccc(O)cc3)cc2)[C@@]12C(=O)Nc1ccc(I)cc12 2.52, C=CCNC(=O)[C@H]1[C@@H]2C(=O)O[C@@H](c3ccccc3)[C@@H](c3ccccc3)N2[C@@H](c2ccc(OCCO)cc2)[C@]12C(=O)N(C(=O)OCCOC)c1ccccc12 0.159, COc1ccc(C(=O)O[C@H]2CC[C@]3(C)C4=C(CCC3C2(C)C)[C@]2(C)CC[C@H]([C@H](C)CCCC(C)C)[C@@]2(C)CC4)cc1 (stereo not given in full) 3.06
